Values joined by “and” are separate entries in the source; they are usually repeats but may differ in a detail not shown here. Equal entries are not always repeated. The source holds several records for some structures; these can differ, active in one and inactive in another. Active and inactive are the calls of the source. Rule for the calls: active = hit-call score of the fitted dose curve at least 0.9, where 1 is the maximum; inactive = score below 0.9.
Tests used:
[1] = read-out: Macrophage colony-stimulating factor (MCSF), CSF1 (gene 1435); assay: BSK_hDFCGF_MCSF: BioMAP Diversity Plus: hDFCGF Assay for Macrophage colony-stimulating factor (MCSF) Biomarker Activity (AID 2283060); conditions: primary human foreskin fibroblasts; actives raise or lower the signal
How it was run: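 fibroblasts (human foreskin, primary), 24 h post-dose; M-CSF by ELISA; bidirectional fit, DMSO = baseline.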

[2] = BSK_hDFCGF_SRB: Viability Assessment in the BioMAP Diversity Plus: hDFCGF Assay (AID 2283061); conditions: primary human foreskin fibroblasts;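 note: cells exposed to compound for 24 h before the read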
How it was run: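 SRB-based viability read on primary human skin fibroblasts at 24 h: TCA fixation, 0.1% dye, 560 nm. Gain or loss of signal is fitted against the DMSO negative control.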

[3] = read-out: TIMP metallopeptidase inhibitor 1 (TIMP1), TIMP1 (gene 7076); assay: BSK_hDFCGF_TIMP1: BioMAP Diversity Plus: hDFCGF Assay for TIMP metallopeptidase inhibitor 1 (TIMP1) Biomarker Activity (AID 2283062); conditions: primary human foreskin fibroblasts; actives raise or lower the signal
How it was run: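 Bidirectional curve fitting against DMSO baseline yielded this endpoint, based on ELISA detection of TIMP-1 in primary human foreskin fibroblasts exposed to compound for 24 h.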

[4] = read-out: Monokine induced gamma interferon (MIG), CXCL9 (gene 4283); assay: BSK_hDFCGF_MIG: BioMAP Diversity Plus: hDFCGF Assay for Monokine induced gamma interferon (MIG) Biomarker Activity (AID 2283063); conditions: primary human foreskin fibroblasts; actives raise or lower the signal
How it was run: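 Endpoint derived by bidirectional fitting relative to DMSO; MIG quantified via ELISA in primary human foreskin fibroblasts harvested 24 h after dosing.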

[5] = read-out: Matrix Metallopeptidase 1 (MMP1), MMP1 (gene 4312); assay: BSK_hDFCGF_MMP1: BioMAP Diversity Plus: hDFCGF Assay for Matrix Metallopeptidase 1 (MMP1) Biomarker Activity (AID 2283064); conditions: primary human foreskin fibroblasts; actives raise or lower the signal
How it was run: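 Primary human foreskin fibroblasts in the hDFCGF system were dosed with test chemical, and MMP1 was measured by ELISA 24 h later. Values come from bidirectional curve fitting against the DMSO baseline.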

[6] = read-out: Vascular cell adhesion molecule 1 (VCAM1), VCAM1 (gene 7412); assay: BSK_hDFCGF_VCAM1: BioMAP Diversity Plus: hDFCGF Assay for Vascular cell adhesion molecule 1 (VCAM1) Biomarker Activity (AID 2283065); conditions: primary human foreskin fibroblasts; actives raise or lower the signal;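 for AC50: VCAM-1 protein level quantified by ELISA after 24 h chemical exposure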
How it was run: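 Measured after 24 h chemical treatment of primary human skin fibroblasts, VCAM-1 was detected by ELISA and concentration-response analysed in both directions versus DMSO vehicle.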

[7] = read-out: Plasminogen activator inhibitor-1 (PAI1), SERPINE1 (gene 5054); assay: BSK_hDFCGF_PAI1: BioMAP Diversity Plus: hDFCGF Assay for Plasminogen activator inhibitor-1 (PAI1) Biomarker Activity (AID 2283066); conditions: primary human foreskin fibroblasts; actives raise or lower the signal
How it was run: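 Human foreskin fibroblast primary cells, 24 h chemical exposure; PAI-1 measured by ELISA. Bidirectional fitting relative to DMSO; parallel cultures stained with SRB for total protein to flag overt cytotoxicity.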

[8] = read-out: Intercellular Adhesion Molecule 1 (ICAM1), ICAM1 (gene 3383); assay: BSK_KF3CT_ICAM1: BioMAP Diversity Plus: KF3CT Assay for Intercellular Adhesion Molecule 1 (ICAM1) Biomarker Activity (AID 2283067); conditions: primary human keratinocytes with fibroblasts; actives raise or lower the signal
How it was run: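 Bidirectional curve fitting against a DMSO baseline was applied to ICAM-1 ELISA signal from primary human skin co-cultures harvested 24 h after treatment, with SRB staining of parallel wells for overt cytotoxicity.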

[9] = BSK_KF3CT_SRB: Viability Assessment in the BioMAP Diversity Plus: KF3CT Assay (AID 2283069); conditions: primary human keratinocytes with fibroblasts;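 note: total protein by sulforhodamine B staining as a cytotoxicity measure; read 24 h after compound addition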
How it was run: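 Human primary keratinocyte plus foreskin fibroblast co-culture exposed to chemicals for 24 h. Total protein measured by 0.1% sulforhodamine B staining after 10% TCA fixation, read at 560 nm; bidirectional fitting versus DMSO baseline.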

[10] = read-out: Interleukin-1 alpha (IL1a), IL1A (gene 3552); assay: BSK_KF3CT_IL1a: BioMAP Diversity Plus: KF3CT Assay for Interleukin-1 alpha (IL1a) Biomarker Activity (AID 2283070); conditions: primary human keratinocytes with fibroblasts; actives raise or lower the signal
How it was run: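 Human keratinocyte plus foreskin fibroblast primary co-culture, sampled 24 h after chemical dosing. IL-1a measured by ELISA; responses fitted bidirectionally against DMSO baseline (negative control), so gain or loss of signal both count.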

[11] = read-out: TIMP metallopeptidase inhibitor 2 (TIMP2), TIMP2 (gene 7077); assay: BSK_KF3CT_TIMP2: BioMAP Diversity Plus: KF3CT Assay for TIMP metallopeptidase inhibitor 2 (TIMP2) Biomarker Activity (AID 2283071); conditions: primary human keratinocytes with fibroblasts; actives raise or lower the signal
How it was run: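 Co-culture of human primary keratinocytes and foreskin fibroblasts, measured 24 h after chemical dosing. TIMP-2 quantified by ELISA and fitted in both directions relative to DMSO. Cytotoxicity checked in parallel cultures by SRB total-protein staining.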

[12] = read-out: C-C motif chemokine 2 (Homo sapiens) (UniProt P13500); assay: BSK_KF3CT_MCP1: BioMAP Diversity Plus: KF3CT Assay for Monocyte Chemoattractant Protein 1 (MCP1/CCL2) Biomarker Activity (AID 2283073); conditions: primary human keratinocytes with fibroblasts; actives raise or lower the signal
How it was run: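 Biomarker MCP-1 is measured by ELISA in primary human keratinocytes co-cultured with foreskin fibroblasts, 24 h after chemical treatment; DMSO serves as the negative control and activity baseline.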

[13] = read-out: Matrix Metallopeptidase 9 (MMP9), MMP9 (gene 4318); assay: BSK_KF3CT_MMP9: BioMAP Diversity Plus: KF3CT Assay for Matrix Metallopeptidase 9 (MMP9) Biomarker Activity (AID 2283074); conditions: primary human keratinocytes with fibroblasts; actives raise or lower the signal;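 for AC50: MMP9 protein level quantified by ELISA in the co-culture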
How it was run: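 Keratinocyte plus foreskin fibroblast human primary skin co-culture was dosed with chemical and MMP-9 was quantified by ELISA 24 h later. Bidirectional curve fitting used DMSO as negative control and activity baseline.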

[14] = read-out: urokinase plasminogen activator (uPA), PLAU (gene 5328); assay: BSK_KF3CT_uPA: BioMAP Diversity Plus: KF3CT Assay for urokinase plasminogen activator (uPA) Biomarker Activity (AID 2283075); conditions: primary human keratinocytes with fibroblasts; actives raise or lower the signal
How it was run: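 Human keratinocyte plus foreskin fibroblast primary co-culture exposed to chemical for 24 h. uPA levels were quantified by ELISA, and activity was fitted bidirectionally against a DMSO negative-control baseline.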

CD40, CD40 (gene 958) = assay: BSK_LPS_CD40: BioMAP Diversity Plus: LPS Assay for CD40 Biomarker Activity (AID 2283076); conditions: primary human HUVEC with PBMC; actives raise or lower the signal
How it was run: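 Using a multiplexed primary human co-culture (umbilical vein endothelium plus PBMC), CD40 was read by ELISA 24 h after dosing, with cytotoxicity tracked by sulforhodamine B staining of parallel cultures and activity fitted bidirectionally versus DMSO.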

[15] = read-out: E-selectin (Homo sapiens) (UniProt P16581); assay: BSK_LPS_Eselectin: BioMAP Diversity Plus: LPS Assay for Eselectin Biomarker Activity (AID 2283077); conditions: primary human HUVEC with PBMC; actives raise or lower the signal
How it was run: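 Dose chemical onto LPS-driven HUVEC/PBMC co-culture; after 24 h, run ELISA for E-selectin; fit up- and down-going responses relative to DMSO control.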

[16] = BSK_LPS_SRB: Viability Assessment in the BioMAP Diversity Plus: LPS Assay (AID 2283079); conditions: primary human HUVEC with PBMC;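 note: total protein by sulforhodamine B absorbance as a cytotoxicity measure; measured one day after compound addition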
How it was run: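 Cytotoxicity endpoint in human endothelial–PBMC co-culture: 24 h exposure, then SRB (0.1%) staining, 560 nm read.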

[17] = read-out: Interleukin-8 (IL8), CXCL8 (gene 3576); assay: BSK_LPS_IL8: BioMAP Diversity Plus: LPS Assay for Interleukin-8 (IL8) Biomarker Activity (AID 2283078); conditions: primary human HUVEC with PBMC; actives raise or lower the signal
How it was run: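 In this LPS system, chemical-treated human umbilical vein endothelium/PBMC co-cultures were harvested at 24 h for IL-8 ELISA.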

[18] = read-out: Transforming growth factor beta 1 (TGFb1), TGFB1 (gene 7040); assay: BSK_KF3CT_TGFb1: BioMAP Diversity Plus: KF3CT Assay for Transforming growth factor beta 1 (TGFb1) Biomarker Activity (AID 2283072); conditions: primary human keratinocytes with fibroblasts; actives raise or lower the signal
How it was run: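 Human keratinocyte/foreskin fibroblast co-culture; TGF-b1 measured by ELISA 24 h after dosing, fitted bidirectionally versus DMSO. Cytotoxicity checked in parallel cultures by total protein (SRB staining, 560 nm).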

Measured: AC50

Sequence of E-selectin (Homo sapiens) (P16581 whole entry, looked up): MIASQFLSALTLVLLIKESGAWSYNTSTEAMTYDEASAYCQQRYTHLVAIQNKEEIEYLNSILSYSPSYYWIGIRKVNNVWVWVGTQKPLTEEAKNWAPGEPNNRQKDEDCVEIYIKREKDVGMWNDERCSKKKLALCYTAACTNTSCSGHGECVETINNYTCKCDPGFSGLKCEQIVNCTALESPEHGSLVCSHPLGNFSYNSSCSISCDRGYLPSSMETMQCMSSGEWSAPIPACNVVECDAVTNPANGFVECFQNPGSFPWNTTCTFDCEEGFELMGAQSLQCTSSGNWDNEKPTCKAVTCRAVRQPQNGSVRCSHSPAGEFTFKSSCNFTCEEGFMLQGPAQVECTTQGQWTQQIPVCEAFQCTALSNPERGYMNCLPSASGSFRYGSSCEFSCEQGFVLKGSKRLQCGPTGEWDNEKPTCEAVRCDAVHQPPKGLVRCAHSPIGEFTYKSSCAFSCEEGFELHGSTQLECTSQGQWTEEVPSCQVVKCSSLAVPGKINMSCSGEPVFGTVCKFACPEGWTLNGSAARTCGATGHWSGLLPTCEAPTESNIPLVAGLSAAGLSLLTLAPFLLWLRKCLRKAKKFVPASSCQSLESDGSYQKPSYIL

O=C(O)C(F)(OC(F)(F)C(F)(OC(F)(F)C(F)(F)C(F)(F)F)C(F)(F)F)C(F)(F)F (centres undefined)
not listed: [17] | [18]
inactive: all other assays above

O=C(O)C(F)(F)C(F)(F)F
not listed: [10] | [18]
inactive: all other assays above

CC(CCl)OP(=O)(OC(C)CCl)OC(C)CCl (centres undefined)
active: [7] 15.9 nM
inactive: all other assays above

C=CC(F)(F)C(F)(F)C(F)(F)C(F)(F)C(F)(F)C(F)(F)C(F)(F)C(F)(F)F
not listed: [10] | [18]
inactive: all other assays above

Cc1ccc(S(=O)(=O)OCC(F)(F)C(F)(F)C(F)(F)C(F)(F)C(F)(F)C(F)F)cc1
inactive: [1] | [2] | [3] | [4] | [5] | [6] | [7] | [8] | [9] | [10] | [11] | [12] | [13] | [14] | CD40, CD40 (gene 958) | [15] | [17] | [16]
active: [13] 10.8 µM | CD40, CD40 (gene 958) 30 µM

CCCCCCOC(=O)c1ccccc1O
active: [1] 34.8 µM and 35.1 µM | [2] 40 µM and 44.8 µM | [3] 39.7 µM and 31.2 µM | [4] 18.2 µM and 21.3 µM | [5] 35.8 µM | [6] 33.1 µM and 35.3 µM | [7] 39.3 µM and 39.6 µM | [12] 32.8 µM | CD40, CD40 (gene 958) 41.9 µM and 24.5 µM | [15] 38.1 µM and 44.8 µM | [17] 41.9 µM and 38.9 µM | [16] 43.2 µM and 42.1 µM
inactive: [8] | [9] | [10] | [11] | [12] | [13] | [14]

Reference: PubChem BioAssay (EPA / NIEHS)
